Bioassay records from PubChem.
An excerpt weighted towards active compounds, which were near 3.8% of everything screened.
HSF1 activator: increases HSF-1 driven luciferase reporter signal; NIH3T3-HGL HSF-1 luciferase reporter, MG132, 8 h; 100% = twice DMSO control signal; activation, % at 9 µM; 300,000 tested, 1.7% active; AID 504408;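 active means mean replicate activation of at least 50% with a set share of replicates each reaching 50%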;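 further: 0% = median of the neutral control wells and 100% = twice that signal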
pCIP destab: lowers stability of the mouse p/CIP coactivator protein | Q05BA5 | 290,000 tested, 0.01% active | decrease of EGFP signal, % at 10 µM | F442A p/CIP-EGFP cells, EGFP fluorescence, 16 h;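 active means EGFP signal decrease of at least 30% at 10 µM or well 3 SD below plate mean, unless failing retest; inactive means the rest, including hits failing retest or dose response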
Hsp70 act: transcriptional activators of Hsp70 | activation, % at 10 µM | HeLa Hsp70 promoter luciferase reporter, luminescence; scaled: vehicle 0, proteasome-inhibitor control 100% | 200,000 tested, 0.04% active;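 active means activation above the mean across all tested compounds plus 3 SD, cutoff set per campaign, cut at about 5.5% in these data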;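 further: 100% = MG132 at 30 µM as the positive control and 0% = DMSO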
HSP90 refold inh: HSP90 refolding inhibition in rabbit reticulocyte lysate. inhibition, % at 5.6 µM. luciferase refolding luminescence, 3 h. 290,000 tested, 0.91% active;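 active means inhibition above the screen-wide mean plus 3 SD, computed separately per campaign, cut at about 16% in these data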;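 further: 0% = DMSO wells and 100% = 60 µM geldanamycin wells; inhibitors lower the luminescence because luciferase stays unfolded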
HSF1 inh: HSF1 inhibition. NIH3T3-HGL HSE-luciferase, MG132-induced, luminescence 8 h; hits give low values. activity change, negative = inhibition, % at 7.5 µM (by protocol). 300,000 tested, 0.77% active;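 active means more than half of replicate wells show activity change below -50%, luminescence cut by over half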;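 further: luciferase reports HSF-1 transcriptional activity via heat shock element; 0% = median of DMSO wells and -100% = zero luminescence signal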
NALP1 inh: NALP1 inhibition; AID 2071; 280,000 tested, 0.61% active; inhibition, % at 10 µM; S. cerevisiae NALP1/ASC/caspase-1 growth, X-gal OD620, 72 h; in the data active means inhibition mostly above about 24%, no sharp cut-off; inactive means mostly below about 32%
HSP90 inh confirm: HSP90 inhibition, confirmation assay; shares compounds with HSP90 refold inh; rabbit reticulocyte lysate, luciferase refolding luminescence, 3 h; inhibition, % at 5.9 µM; 2,300 tested, 64% active; AID 1846; in the data active means inhibition above about 18%;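 further: 0% = vehicle wells and 100% = reference inhibitor wells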
luciferase ctr: firefly luciferase inhibition, HSP90 counter-screen; shares compounds with HSP90 refold inh; inhibition, % at 5.9 µM; purified native firefly luciferase, luminescence; AID 1847; 2,300 tested, 48% active;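 active means inhibition above the mean inhibition of all tested sample wells plus 3 SD, cut at about 10% in these data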;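 further: 0% = DMSO with luciferase and 100% = wells lacking luciferase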
The depositor's hits bear a star; nt = not tested or not shown.

SMILES | HSF1 activator | pCIP destab | Hsp70 act | HSP90 refold inh | HSF1 inh | NALP1 inh | HSP90 inh confirm | luciferase ctr
N#CC1=C(N)Oc2cc(N)ccc2C1c1ccc(Cl)cc1 (configuration not stated) | 23 | 4 | nt | -5 | 5 | 5 | nt | nt
CCC(C)NC(=O)c1ccccc1NC(=O)c1ccc(CSc2ccc(C)cc2)cc1 (configuration not stated) | -16 | 3 | 0 | 0 | 5 | 37 | nt | nt
CC1CCN(C(=O)CCC(=O)Nc2nnc(C(F)(F)F)s2)CC1 | -18 | 10 | nt | -5 | 6 | 15 | nt | nt
O=C(Nc1ccccc1O)c1cc2cc(Br)ccc2oc1=O | 33 | -18 | nt | 17* | 16 | -20 | -4 | -16
O=C(NCCN1CCOCC1)c1ccc2c(c1)N(Cc1cccc(F)c1)C(=O)c1ccccc1S2 | -3 | -3 | 0 | 20* | 1 | -5 | -4 | -8
Cc1cc(C(=O)NNC(=S)NC2CCCCC2)cs1 | -15 | -20 | nt | 3 | 7 | -9 | nt | nt
Cc1ccc(NC(=O)CN(C)S(=O)(=O)c2cccc3cccnc23)cc1 | 3 | -10 | 0 | 1 | 1 | -17 | nt | nt
Cc1cccc(OCc2nnc(NC(=O)Cc3cccs3)s2)c1 | -2 | 3 | 0 | -1 | -4 | -51 | nt | nt
CC(C)(C)c1ccc(/C=C2\SC(=O)N(CCNC(=O)c3cccc(S(=O)(=O)N4CCOCC4)c3)C2=O)cc1 | -70 | 7 | 0 | 21* | -63* | 22 | 74* | 70*
O=C(N=C1c2ccccc2CN1c1ccccc1)c1cccc([N+](=O)[O-])c1 | 19 | -3 | 0 | 0 | 0 | 37 | nt | nt
Cc1ccc(NC(=O)Cc2ccc3c(c2)OCCO3)cc1S(=O)(=O)N1CCCCC1 | 0 | 2 | nt | 27* | -1 | nt | 6 | 0
COc1cc(/C=N/Nc2nc3ccccc3s2)cc([N+](=O)[O-])c1O | 6 | -10 | nt | 29* | 18 | 17 | -11 | -30
O=C(NCCc1ccccc1F)c1ccc2c(c1)OCCO2 | -79 | -11 | nt | 95* | -75* | 18 | 98* | 92*
N/C(=N\OC(=O)c1ccccc1)c1ccccn1 | -70 | -33 | 0 | 58* | -65* | 11 | 38* | 87*
Cc1cc(C)cc(N(C(=O)c2snc(C(N)=O)c2N)C(C(=O)NCC2CCCO2)c2cccs2)c1 (configuration not stated) | -4 | 14 | 0 | 4 | 4 | 14 | nt | nt
Cc1cc(C)cc(N(CC(=O)NC2CCCCC2)C(=O)CCCC(=O)Nc2ccccn2)c1 | 33 | -1 | nt | 2 | 1 | 5 | nt | nt
Cc1ccsc1/C=N/Nc1cccc(C(=O)O)c1 | -67 | 1 | 0 | 65* | -54* | 0 | 94* | 92*
O=C1OCCN1c1c(-c2ccccc2)c(-c2cccs2)nc2c(-c3ccccc3)cccc12 | 16 | -6 | nt | 10 | 10 | -6 | nt | nt
O=C(c1cn(-c2ccccc2)nc1-c1ccc(Br)cc1)N1CCOCC1 | 16 | 4 | 0 | 95* | -6 | 32 | 1 | -1
CC(=O)c1ccc(N=Nc2c(C)[nH]n(-c3ccccc3)c2=O)cc1 | 9 | 0 | nt | 35* | -6 | 6 | 60* | -10
CCN1Cc2c(/C=C/c3ccccc3)nc3ccc(OC)cc3c2N(c2cccc(Cl)c2)C1 | 19 | -20 | nt | 4 | 8 | 11 | nt | nt
COc1cc([N+](=O)[O-])cc2sc(NC(=O)c3c(F)cccc3F)nc12 | 4 | -25 | 0 | -6 | -5 | 0 | nt | nt
CN1CCN(S(=O)(=O)c2ccc(NC(=S)NC(=O)c3ccccc3)cc2)CC1 | 5 | -7 | 0 | -8 | 1 | 13 | nt | nt
COc1ccccc1Nc1nc(-c2sc(NC(=O)c3cccc(Cl)c3)nc2C)cs1 | -19 | -7 | 0 | 66* | -8 | 8 | 61* | -11
Cc1nn(CC(=O)NCc2ccccc2)c(C)c1[N+](=O)[O-] | -3 | -18 | 0 | -3 | -1 | 10 | nt | nt
CCOC(=O)/C(C#N)=C\c1cc(C)n(-c2ccccc2)c1C | -69 | -14 | 0 | 50* | -63* | 8 | 63* | 62*
CN(CCOc1ccc(Br)cc1)C(=O)CNC(=O)c1ccc2ccccc2c1 | 11 | -4 | nt | 6 | 8 | 4 | nt | nt
Cc1ccc(NC(=O)c2onc(C)c2Cl)cc1 | 36 | -1 | 0 | 0 | 24 | -43 | nt | nt
